Compound activity deposited in PubChem by National Center for Advancing Translational Sciences (NCATS).
Rows were chosen to be rich in hits. Some 12% of all compounds tested hit in one or more screens of this group.
PI5P4Ka inh – qHTS for Inhibitors of phosphatidylinositol 5-phosphate 4-kinase (PI5P4K); PI5P4Kalpha enzyme, ADP-Glo luminescence, 60 min; stronger effect = lower value; max response, %; 330,000 tested, 1.2% active; active = max response of -50% or lower; inconclusive = between -30% and -50%; inactive = -30% or higher; note: value at the top dose of about 77 µM; % is set by controls: 0 for no effect and ±100 for the full control effect
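PI5P4Kalpha ADP-Glo assay; 5 microM ATP final; 60 min RT reaction; HEPES pH 7.4/EGTA/CHAPS, 5% DMSO; controls lacking substrate or enzyme; luminescent end-point.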
HP1b chromo inh – HTS for Inhibitors of HP1-beta Chromodomain Interactions with Methylated Histone Tails; Potency, µM (titrated, usually from 114 µM), inactives show top-dose activity change, negative = inhibition, usual class: inhibitors; AlphaScreen HP1-beta / biotin-H3K9me3 peptide binding; 390,000 tested, 0.56% active; note: potency is the fitted concentration of half-maximal effect; nearly all actives have a fitted effect of over 70% in size
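Compound inhibition of the preformed complex between 50 nM HP1-beta and 50 nM biotinylated H3K9me3 peptide was read by AlphaScreen. Buffer was PBS pH 7.4 with 0.01% Tween-20. Incubations ran 30 min at room temperature, with 10 ug/mL donor/acceptor beads.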
JMJD2A Tudor inh – qHTS Assay for Inhibitors of JMJD2A-Tudor Domain | Lysine-specific demethylase 4A (Homo sapiens), O75164 | AlphaScreen JMJD2A-Tudor / H3K4me3 peptide binding | Potency, µM (series often up to 114 µM), without a hit: at the top dose activity change, negative = inhibition, hits mostly inhibitors | 390,000 tested, 4.4% active | AID 504339, 2011; note: potency is the fitted concentration of half-maximal effect; % is set by controls: 0 for no effect and ±100 for the full control effect; nearly all actives have a fitted effect of over 50% in size
Target sequence (O75164 whole entry, looked up, the tested form may be a part): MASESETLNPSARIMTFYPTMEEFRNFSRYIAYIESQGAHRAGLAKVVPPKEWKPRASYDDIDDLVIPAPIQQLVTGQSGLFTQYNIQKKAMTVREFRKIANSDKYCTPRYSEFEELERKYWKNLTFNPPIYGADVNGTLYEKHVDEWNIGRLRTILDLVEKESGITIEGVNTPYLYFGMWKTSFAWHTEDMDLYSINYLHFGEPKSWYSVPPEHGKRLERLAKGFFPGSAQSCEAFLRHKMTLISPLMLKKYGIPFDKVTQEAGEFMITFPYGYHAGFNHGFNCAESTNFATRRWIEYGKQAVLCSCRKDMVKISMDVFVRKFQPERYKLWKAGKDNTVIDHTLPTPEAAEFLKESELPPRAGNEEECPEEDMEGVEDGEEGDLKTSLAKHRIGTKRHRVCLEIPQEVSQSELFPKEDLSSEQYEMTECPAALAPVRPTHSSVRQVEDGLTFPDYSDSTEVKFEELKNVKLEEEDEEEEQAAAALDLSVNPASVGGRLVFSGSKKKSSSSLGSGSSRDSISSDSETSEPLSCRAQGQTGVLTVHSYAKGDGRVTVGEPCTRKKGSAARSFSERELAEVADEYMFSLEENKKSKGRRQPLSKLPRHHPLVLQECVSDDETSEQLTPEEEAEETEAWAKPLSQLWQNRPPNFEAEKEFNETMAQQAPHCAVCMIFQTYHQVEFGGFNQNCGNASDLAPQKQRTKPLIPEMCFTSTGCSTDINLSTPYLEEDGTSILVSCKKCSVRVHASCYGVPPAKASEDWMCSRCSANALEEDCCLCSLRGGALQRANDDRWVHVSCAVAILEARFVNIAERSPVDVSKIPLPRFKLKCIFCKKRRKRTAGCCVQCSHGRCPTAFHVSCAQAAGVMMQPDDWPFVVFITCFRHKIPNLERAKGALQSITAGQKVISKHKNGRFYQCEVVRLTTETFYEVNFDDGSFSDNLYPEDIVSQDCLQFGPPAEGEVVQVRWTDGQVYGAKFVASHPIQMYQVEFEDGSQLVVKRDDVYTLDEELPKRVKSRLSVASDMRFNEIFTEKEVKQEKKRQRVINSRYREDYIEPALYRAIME
PLK1 PBD inh – qHTS for Inhibitors of PLK1-PDB (polo-like kinase 1 - polo-box domain): Primary Screen. Serine/threonine-protein kinase PLK1 (Homo sapiens), P53350. Plk1 PBD binding of FITC phosphopeptide, fluorescence polarization. Potency, µM, inactives show max response, negative = inhibition, most hits filed as inhibitors. 360,000 tested, 2.8% active. AID 720504, 2013; note: potency is the fitted concentration of half-maximal effect; series mostly up to about 57 µM; % is set by controls: 0 for no effect and ±100 for the full control effect; nearly all actives have a fitted effect of over 65% in size
G9a inh – qHTS Assay for Inhibitors of Histone Lysine Methyltransferase G9a; Histone-lysine N-methyltransferase EHMT2 (Homo sapiens), Q96KQ7; G9a H3K9 monomethylation, AlphaScreen, 2 h; Potency, µM (series often up to 102 µM), without a hit: at the top dose activity, negative = inhibition, most hits filed as inhibitors; 350,000 tested, 8.8% active; AID 504332, 2011; note: potency is the fitted concentration of half-maximal effect; % is set by controls: 0 for no effect and ±100 for the full control effect; nearly all actives have a fitted effect of over 75% in size
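G9a (20 nM) was preincubated 15 min with compound, then reacted 2 h at room temperature with 500 nM biotin-H3K9 peptide and 20 µM SAM. Monomethyl-H3K9 detected by AlphaScreen using anti-H3K9me1 antibody.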
BAZ2B block – qHTS Assay for Inhibitors of BAZ2B; Bromodomain adjacent to zinc finger domain protein 2B (Homo sapiens), Q9UIF8; AlphaScreen BAZ2B-H3K14Ac peptide displacement; Potency, µM (highest dose often 114 µM), for the others: at the highest dose activity change, negative = inhibition, hits mostly inhibitors; 360,000 tested, 4.4% active; AID 504333, 2011; note: potency is the fitted concentration of half-maximal effect; % is set by controls: 0 for no effect and ±100 for the full control effect; nearly all actives have a fitted effect of over 60% in size
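BAZ2B (50 nM) with biotin-H3(5-23)K14Ac peptide (50 nM) in PBS pH 7.4, 0.01% Tween-20, preformed 30 min, then compound 30 min at room temperature; top concentration 110uM. AlphaScreen streptavidin donor/nickel chelate acceptor beads (10 ug/mL final), 20 min dark, signal read.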
Active calls of the source: *; ? = inconclusive; · = not tested or not shown; [ ] = another dose, or the depositor's remark. Unless noted, calls come from the whole dose curve; as a rule, active = well fitted curve in the direction sought with a large enough effect; inconclusive = small, poorly fitted or top-dose-only effect, or another doubt; inactive = no such curve, though single readings can be large; an effect the other way counts as inactive or inconclusive.

SMILES | PI5P4Ka inh | HP1b chromo inh | JMJD2A Tudor inh | PLK1 PBD inh | G9a inh | BAZ2B block
O=C(NC(=S)NCc1ccc2c(c1)OCO2)c1ccccc1 | 5 | -10% | -29% | -12% | ? | ?
COc1ccc2oc(C)c(C(=O)NN)c2c1 | · | 24% | -23% | -3% | 10µM* | -11%
OC[C@@H]1CN(Cc2ccncc2)C[C@H](n2cnc3c(N4CCOCC4)ncnc32)O1 | -1 | · | · | -2% | · | ·
CC(N)(COP(=O)(O)O)C(=O)O (configuration not stated) | · | · | · | · | 32%[59 µM] | ·
COc1ccc(C(=O)NCC(=O)N2CCN(c3ccc(F)cc3)CC2)cc1 | -3 | 13% | -6% | -3% | 21% | 2%
Cc1cc(C)c(NC(=O)C(=O)NCC(c2cccnc2)N2CCN(Cc3ccccc3)CC2)c(C)c1 (configuration not stated) | · | 22% | -12% | · | -5%[59 µM] | 3%
Cc1ccc(S(=O)(=O)N2CCOCC2)cc1NC(=O)COC(=O)CSc1ccc(Br)cc1C | · | 15% | -29% | -7% | 18µM* | -2%
O=c1c2ccccc2n(Cc2c(F)cccc2Cl)c(=O)n1Cc1ccccc1 | · | 31% | 11% | · | 11%[59 µM] | -1%
CC(=O)c1ccc(Sc2ccccc2N)c([N+](=O)[O-])c1 | -1 | -22% | ? | -13% | 45µM* | ?
CN1CCc2c(sc3nc(SCC(=O)NCc4ccco4)n(-c4ccccc4)c(=O)c23)C1 | -8 | 40% | -14% | 3% | 45µM* | ?
CCOC(=O)c1c(N)ssc1=S | · | ? | ? | 6.7µM* | 1µM* | ?
Cc1ccc(C(=O)CCS(=O)(=O)c2ccc(F)cc2)cc1 | 2 | 44% | -18% | 9.5µM* | 32µM* | -4%
COC(=O)C[C@@H]1C=C[C@@H](NC(=O)CN(C)C)[C@@H](CO)O1 | 9 | · | · | 1% | · | ·
O=C(CNC(=O)c1ccccc1)OC(C(=O)c1ccccc1)c1ccccc1 (configuration not stated) | 1 | 55% | -4% | -12% | 23%[59 µM] | -7%
CCOc1ccc(CNC(=O)CN2C(=O)C(c3ccccc3)Oc3cccnc32)cc1 (configuration not stated) | -10 | 30% | -24% | -2% | 29% | 71µM*
O=C(Nc1nc2c(F)cc(F)cc2s1)C1CCN(C(=O)c2ccc(F)cc2)CC1 | ? | 2% | -15% | -14% | 45µM* | 8%
FC(F)(F)c1cnc(NNC(=S)Nc2ccccc2Cl)c(Cl)c1 | -8 | -19% | -27% | -24% | 40µM* | 7%
COc1cccc(CNc2nc3cc(-c4ccccc4)sc3c(=O)n2C)c1OC | 18 | · | · | 2% | · | ·
Cc1cc(/C=C2/C(=O)NN(c3ccccc3)C2=O)c(C)n1-c1ccc(O)cc1 | -20 | ? | -21% | -12% | -8%[59 µM] | -6%
O=c1c(CO)cc(CO)cc(CO)c1O | 5 | 15% | 22µM* | -15% | · | 10µM*
CCC1(CC)NC(=O)N(CC(=O)N2N=C(c3ccc(Cl)cc3)CC2c2ccco2)C1=O (configuration not stated) | ? | -15% | ? | -11% | 56µM* | ?
O=C(NCc1ccc(Cl)c(Cl)c1)c1ccco1 | 1 | 28% | 0% | -15% | 18%[59 µM] | 4%
Cc1ccc(C(OCC(O)CNCc2ccc(F)cc2)c2ccccc2)cc1 (configuration not stated) | 6 | -34% | 79µM* | ? | ? | 40µM*
CCN(CC)CCNC(=O)C(=O)NCC(c1cccnc1)N1CCN(c2ccccc2)CC1 (configuration not stated) | · | 39% | -12% | · | 0%[59 µM] | 2%
COc1cccc(-n2ccnc2SCC(=O)Nc2cc(OC)ccc2OC)c1 | 2 | 45µM* | 89µM* | -13% | ? | 28µM*
SMILES | PI5P4Ka inh | HP1b chromo inh | JMJD2A Tudor inh | PLK1 PBD inh | G9a inh | BAZ2B block
CCN1CCN(c2cc(C)c3cc(NC(=S)NCCN(C)C)ccc3n2)CC1 | -8 | -34% | -15% | ? | 50µM* | 0%
Cc1cc(F)ccc1NC(=O)C1CCCN(S(=O)(=O)c2ccc3c(c2)CCCC(=O)N3)C1 (configuration not stated) | · | -5% | -17% | · | -8%[59 µM] | 10%[57.1 µM]
CCCCC(OC(=O)CNC(=O)c1ccccc1)C(=O)Nc1cc(C(F)(F)F)ccc1Cl (configuration not stated) | · | · | -12% | · | · | ·
CSCCC1C(C#N)=C(N)Oc2n[nH]c(-c3cccs3)c21 (configuration not stated) | -65* | 16% | ? | -27% | ? | -13%
C[C@@H]1O[C@@H](Oc2c(-c3cc(O)c(O)c(O)c3)oc3cc(O)cc(O)c3c2=O)[C@H](O)[C@H](O)[C@H]1O | ? | ? | 32µM* | ? | 45µM* | 50µM*
O=C(NCc1ccncc1)C(=O)Nc1nccs1 | 9 | 8% | ? | 3% | 14µM* | ?
COc1ccc(NC2CCCN(C(=O)CCc3cccc(Cl)c3)C2)cc1 (configuration not stated) | -1 | ? | ? | -9% | ? | 35µM*
COc1cc(/C=C2\N=C(C)OC2=O)cc(OC)c1OC | 8 | 8% | -9% | -11% | 32µM* | -4%
CC(C)C[C@@H](CNCC(=O)[C@H](Cc1ccccc1)NC(=O)c1[nH]cnc1C(=O)N[C@@H](C)CN)NC(=O)c1nc[nH]c1C(=O)N[C@@H](CC(=O)O)C(=O)O | -9 | 55% | ? | -8% | · | ·
Cn1c(=O)c2cc(S(=O)(=O)NC(C(=O)Nc3cccc(F)c3)c3ccccc3)ccc2n(C)c1=O (configuration not stated) | 3 | 44% | -13% | -10% | 18µM* | -14%
COC(=O)c1ccc2nc(NC(=O)CN3C(=O)CCC3=O)sc2c1 | ? | -6% | -21%[11.4 µM] | 12µM* | -7%[2.33 µM] | 56µM*
COc1ccc(-n2cc(-c3ccc(Br)cc3)[nH]c2=S)cc1 | -8 | 26% | -11% | -5% | -20% | ?
CC(=O)c1cccc(NC(=O)CSc2ccc(-c3sc(C)nc3C)nn2)c1 | -9 | 17% | -5% | -5% | ? | -13%
O=C(COC(=O)c1ccco1)NCc1ccco1 | · | 36% | -5% | 1% | -7% | 5%
O=[N+]([O-])c1ccc(C2=NN(CCO)C(=Nc3ccc(OC(F)(F)F)cc3)SC2)cc1 | -4 | ? | ? | -19% | 16µM* | ?
